This note sets out measurements from PubChem BioAssay.

The structures appear in SMILES notation. Active and inactive are the calls of the source.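 Rule for the calls: active = compounds whose cell count with miR-34 switched on is under 0.7 times the count with it off; inactive = the rest.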

A short description of this assay: sensitizers of A549 cells to miR-34 induction, primary screen, imaging, A549 dox-inducible miR-34, nuclei and caspase counts (AID 1347080). Note: test concentration not given here. The following applies: A549 miR-34 inducible, Hoechst nuclei count, 48 h; hits give low values; cell number ratio, induced over uninduced.
Turning to `CCCCC[C@H](O)/C=C/[C@H]1C(=O)C[C@H](O)[C@@H]1C/C=C\CCCC(=O)OC`, the fold change was 0.892 (inactive).

As to `C#C[C@]1(O)CC[C@H]2[C@@H]3CCC4=CC(=O)CCC4[C@H]3CC[C@@]21CC` (some centres not stated), the fold change is 0.961 (inactive). The value for `COC(=O)CCCCCC[C@@H]1[C@@H](CCC(O)C#Cc2ccccc2F)[C@H](O)C[C@@H]1O` (some centres not stated) was 1.01 (inactive); that for `CC(Sc1nc2ccccc2[nH]1)C(=O)N/N=C/c1cc(Br)ccc1O` (configuration not stated) was 1.01 (inactive). With `CC(C)=CCC/C(C)=C/CC/C(C)=C/CC[C@]1(C)CCc2c(C)c(O)c(C)c(C)c2O1` the figure was 0.928 (inactive); with `Cc1c(C(=O)c2ccccc2)c(N)c(-c2ccccc2)n1Cc1ccc(Cl)cc1`, 0.936 (inactive). As to `CCCCCCCCCCCCCCCCC/C=C/C(=O)O`, the fold change is 0.976 (inactive). With `CCCCC(C)(C)[C@H](O)/C=C/[C@@H]1[C@@H](C/C=C\CCCC(=O)O)[C@H](O)C[C@H]1O` the figure was 0.901 (inactive); with `CCCCCCC[C@H](O)/C=C/[C@H]1[C@H](O)CC(=O)[C@@H]1C/C=C\CCCC(=O)O`, 0.933 (inactive); with `CCCCC/C=C\C/C=C\C/C=C\C/C=C\CCCC(=O)OCC`, 0.807 (inactive).

Turning to `CCCCC/C=C\C/C=C\C/C=C\C/C=C\CCCC(=O)OCc1ccsc1`, the fold change is 0.989 (inactive). The value for `CC/C=C\C/C=C\C/C=C\C/C=C\CCCCC(=O)O` was 0.875 (inactive). With `OC1C[C@@H]2[C@@H](CC[C@@H](O)CCc3ccccc3)[C@H](O)C[C@@H]2O1` (some centres not stated), the fold change is 1.04 (inactive). On to `C[C@H](CCCO)[C@H]1CC[C@H]2[C@@H]3[C@H](O)C[C@H]4C[C@H](O)CC[C@]4(C)[C@H]3C[C@H](O)[C@]12C`, for which the fold change was 0.949 (inactive). Take `CCCCCCCCCCCCCCCCOC[C@H](COP(=O)([O-])OCC[N+](C)(C)C)OC(=O)CCCCCCCC(=O)O`: the fold change is 0.862 (inactive). For `O=P(O)(O)OC1[C@H](OP(=O)(O)O)[C@H](O)C(O)[C@H](O)[C@H]1OP(=O)(O)O` (some centres not stated), the fold change is 0.94 (inactive). The value for `CCCCCCCCCCCCC/C=C/[C@@H](O)[C@H](COP(=O)(O)O)NC(=O)CCCCCCC` was 1.01 (inactive). As to `O=C1OC(O)C(c2cc3ccccc3s2)=C1Br` (configuration not stated), the fold change is 0.915 (inactive).

On to `CCCCC[C@@H](O)/C=C/[C@H]1[C@H](O)CC(=O)[C@@H]1CCCCCCC(=O)O`, for which the fold change was 0.974 (inactive). With `CCCCCCCCCCCCCCCC(=O)OC[C@@H](O)COP(=O)(O)O` the figure was 0.985 (inactive); with `CCCCC[C@H](O)/C=C/[C@H]1[C@H](O)CC(=O)[C@@H]1CCCCCCC(=O)NCCO`, 0.954 (inactive); with `CCCCCCCCCCCCCCCCC/C=C\C(=O)O`, 0.872 (inactive). As to `CCCCC[C@@](C)(O)/C=C/[C@H]1C=CC(=O)[C@@H]1C/C=C\CCCC(=O)O`, the fold change was 0.996 (inactive).

Take `O=C(OCc1ccccc1)[C@H](O)c1ccccc1`: the fold change was 1.04 (inactive). Turning to `C=CCN(C)CCCCCCOc1ccc(C(=O)c2ccc(Br)cc2)c(F)c1`, the fold change was 1.01 (inactive). On to `O=C(O)CCC/C=C/C[C@@H]1[C@@H](/C=C/[C@@H](O)COc2cccc(C(F)(F)F)c2)[C@H](O)C[C@@H]1O`, for which the fold change was 0.985 (inactive). With `CCCCCCCCCCCCCCCCCCCCCCCCC(=O)OC` the figure was 1.06 (inactive); with `CCCCCCCCCCCCCCCCCCCCCCCCCCCCCCO`, 0.965 (inactive); with `CC/C=C\C/C=C\C/C=C\C/C=C\C/C=C\CCCC(=O)O[C@H](COCCCCCCCCCCCCCCCC)COP(=O)([O-])OCC[N+](C)(C)C`, 0.886 (inactive).

As for `CCCCC/C=C\C=C\[C@H](O)CCCCCCCC(=O)O`, the fold change was 1.01 (inactive). With `CCCCC[C@@H](O)/C=C/[C@H]1C[C@H]2C[C@@H]([C@@H]1C/C=C\CCCC(=O)O)C2(C)C` the figure was 0.917 (inactive); with `CCCCC[C@@](C)(O)/C=C/[C@H]1[C@H](O)CC(=O)[C@@H]1C/C=C\CCCC(=O)O`, 1.04 (inactive). Regarding `CCCCC/C=C\C/C=C\C/C=C\CCCCC(=O)OC`, the fold change was 1.06 (inactive). The value for `CCCCCCCC/C=C\CCCCCCCC(=O)OCC` was 1 (inactive); that for `CCCC1([C@@H](O)C/C=C/[C@H]2[C@H](O)CC(=O)[C@@H]2CCCCCCC(=O)O)CCC1` was 0.95 (inactive).

With `CC(C)OC(=O)CCC/C=C\C[C@@H]1[C@@H](/C=C/C(F)(F)COc2ccccc2)[C@H](O)C[C@@H]1O`, the fold change is 1.05 (inactive). With `CCCCC[C@@](C)(O)/C=C/[C@@H]1[C@@H](C/C=C\CCCC(=O)OC)[C@@H](O)C[C@H]1O` the figure was 0.949 (inactive).
